From PubChem
IMPase inh = qHTS Assay for Identifying the Cell-Membrane Permeable IMPase Inhibitors. CHO-M1 cells, IP1 accumulation, HTRF TR-FRET ratio. 120,000 tested, under 10 active. AID 901, 2007. inhibition (IP1 accumulation), % at 46.1 µM. Inositol monophosphatase 1 (Rattus norvegicus), P97697; active = well fitted curve in the direction sought with a large enough effect in the signal ratio, not every such curve was filed as active; inconclusive = small, poorly fitted or top-dose-only effect, or a change in a side signal; inactive = no such curve, though single readings can be large or run the other way; the % refers to the signal ratio;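 note: cells stimulated with carbachol in lithium chloride buffer; higher means more IMPase inhibition seen as more IP1 and lower FRET ratio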
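CHO-M1 cells (CHO stably expressing M1 receptor), compound up to 46 uM final, stimulated with carbachol (50 uM as added) in buffer with 50mM LiCl, pH 7.4, 30 min at 37C. Cytosolic IP1 read by TR-FRET; AC50 from Hill fits.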
PNC inhibitor = High Content Assay for Compounds that inhibit the Assembly of the Perinucleolar Compartment; PC3M PTB-GFP, PNC prevalence imaging, 16 h; hits give low values; activity change (PNC), negative = inhibition, % at 10 µM; actives 3.1% (n = 140,000); AID 2417, 2010;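 active = readout at or below -70, meaning at least 70% loss of cells showing the perinucleolar compartment, a nuclear body marking cancer cells; inconclusive = readout between -30 and a set limit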
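Read-out is percentage of cells bearing a perinucleolar compartment, from automated 20x imaging of fixed, Hoechst-stained PC3M PTB-GFP cells. Cells were seeded 4 h, then exposed 16 h to compound (23 nl of library stock) in duplicate plates.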
HPGD inh = qHTS Assay for Inhibitors of HPGD (15-Hydroxyprostaglandin Dehydrogenase) | purified HPGD, NADH fluorescence kinetic, PGE2 substrate | Potency, µM, hits mostly inhibitors | actives 4.3% (n = 150,000) | AID 894, 2007
Target sequence (P15428 whole entry, looked up): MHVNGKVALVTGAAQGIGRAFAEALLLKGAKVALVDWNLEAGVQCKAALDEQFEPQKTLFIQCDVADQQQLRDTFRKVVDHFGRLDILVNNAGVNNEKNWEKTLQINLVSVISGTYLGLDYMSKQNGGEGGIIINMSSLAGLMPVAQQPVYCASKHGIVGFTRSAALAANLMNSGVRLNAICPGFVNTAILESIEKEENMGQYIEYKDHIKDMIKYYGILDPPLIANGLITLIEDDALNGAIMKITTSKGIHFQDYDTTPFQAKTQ
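20 nM HPGD preincubated 15 min at room temperature with compound in 50 mM Tris-HCl pH 8, 0.01% Tween 20. Started with 1 mM NAD+ and 30 uM prostaglandin E2; NADH fluorescence (360/450 nm) read 5 times over 30-s intervals, last minus first.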
LMNA splice mod = qHTS Assay for Modulators of Lamin A Splicing | HeLa LMNA splicing GFP/RFP minigene ratio, 48 h | Potency, µM (series often up to 46.1 µM), usual class: inhibitors | actives 0.01% (n = 200,000) | AID 1487, 2009; active = well fitted inhibition curve with a large enough effect in the signal ratio, with a control signal flat, not every such curve was filed as active; inconclusive = small, poorly fitted or top-dose-only effect, or effect the other way, or a change in a side signal; the % refers to the signal ratio
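S3 HeLa stable clones carrying a lamin A-EGFP splicing minigene plus DsRed2 were seeded at 600 cells/well in Opti-MEM with 2% FBS, pin-dosed and incubated 48 h at 37°C. Acumen cytometry (488 nm) gave the GFP/RFP total-intensity ratio.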
ALDH1A1 inh = qHTS Assay for Inhibitors of Aldehyde Dehydrogenase 1 (ALDH1A1) | Aldehyde dehydrogenase 1A1 (Homo sapiens), P00352 | Purified ALDH1A1, NADH fluorescence, propionaldehyde substrate | Potency, µM (series often up to 75.3 µM), actives largely listed as inhibitors | actives 7.3% (n = 220,000)
Target sequence (P00352 whole entry, looked up): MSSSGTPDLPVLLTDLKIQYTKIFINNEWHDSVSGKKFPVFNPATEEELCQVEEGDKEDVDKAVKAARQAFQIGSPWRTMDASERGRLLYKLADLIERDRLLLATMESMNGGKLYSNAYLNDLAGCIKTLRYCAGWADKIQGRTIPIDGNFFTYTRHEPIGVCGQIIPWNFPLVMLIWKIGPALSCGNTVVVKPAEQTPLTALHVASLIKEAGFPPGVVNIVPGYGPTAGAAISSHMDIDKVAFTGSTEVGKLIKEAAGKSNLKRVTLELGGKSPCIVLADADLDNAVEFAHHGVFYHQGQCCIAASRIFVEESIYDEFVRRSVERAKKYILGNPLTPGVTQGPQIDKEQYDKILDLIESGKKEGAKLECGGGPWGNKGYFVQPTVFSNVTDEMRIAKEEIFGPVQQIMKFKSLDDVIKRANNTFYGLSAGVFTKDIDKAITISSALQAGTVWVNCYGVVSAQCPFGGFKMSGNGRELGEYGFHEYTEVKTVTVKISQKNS
KinaseGlo FLuc = Counterscreen for Luciferase (Kinase-Glo TM) Inhibition. Kinase-Glo luciferase, ATP luminescence, 8 min. Potency, µM (series often up to 38.3 µM), actives largely listed as inhibitors. AID 1379, 2008. Luciferin 4-monooxygenase (Photuris pensylvanica), Q27757. actives 0.28% (n = 200,000); active = well fitted inhibition curve with a large enough effect; inconclusive = small, poorly fitted or top-dose-only effect; note: nearly all actives have a fitted effect of over 60% in size
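Inhibition of Kinase-Glo luciferase light generation was assessed at 10 uM ATP in pH 7.2 imidazole buffer, with luminescence measured after eight minutes at ambient temperature.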
Numbers stand for hits; . = inactive; ? = inconclusive; / = no result shown; ! = a repeat was not active; [ ] = dose if it differs, or a comment. A selection: hits, their analogues and other compounds. The true share with any hit is near 10%. Unless noted, calls come from the whole dose curve; as a rule, active = well fitted inhibition curve with a large enough effect (not every such curve was filed as active); inconclusive = small, poorly fitted or top-dose-only effect, or another doubt; inactive = no such curve, though single readings can be large or run the other way.

SMILES	IMPase inh	PNC inhibitor	HPGD inh	LMNA splice mod	ALDH1A1 inh	KinaseGlo FLuc
COc1ccccc1C(=O)N1CCN(Cc2ccc3c(c2)OCO3)CC1	.	.	.	?	.	.
O=C(Cn1[nH]c(=O)c2ccccc2c1=O)OCC(=O)N1CCCc2ccccc21	.	-97	.	.	.	.
CCCNS(=O)(=O)c1ccc(CCC(=O)Nc2ccc3c(c2)OCO3)cc1	.	.	.	?	?	.
CCC(=O)N1CCc2cc(S(=O)(=O)NCCCOC)ccc21	.	.	28µM	.	20µM	.
CC(=O)c1sc(N/N=C2\CC3CC2C(C)C3(C)C)nc1C (stereo not given)	/	/	/	.	16µM	.
O=C(O)CCC1COc2ccccc2O1 (stereo not given)	.	?	.	.	.	.
Cc1csc(NC(=O)CSc2ncn(-c3ccccc3)n2)n1	.	.	.	.	.	.
Cc1cc(C(=O)COC(=O)CC2Sc3ccccc3NC2=O)c(C)n1-c1ccc(Br)cc1 (stereo not given)	/	?	.	.	12µM	.
CS(=O)(=O)N1CCC2(CC1)CN(C(c1ccccc1)c1ccccc1)C2	/	/	.	/	.	.
COc1ccc2[nH]c(C)c(CN3CCCCC3)c(=O)c2c1	.	.	.	.	?	.
C[C@H](NC(=O)c1nc[nH]c1C(=O)N[C@H](C)c1ccccc1)C(=O)OC(C)(C)C	/	/	/	/	.	/
COc1cc(OC)c2c(=O)c(-c3ccccc3)coc2c1	/	/	?	.	?	.
N#C/C(=N\Nc1ccc(S(=O)(=O)N2CCCCCC2)cc1)C(N)=S	/	/	/	/	8.91µM	.
Fc1cccc(/C=C2\CCCC3=C2NC(=S)NC3c2cccc(F)c2)c1 (stereo not given)	/	/	/	/	0.79µM	/
CC(C(=O)Nc1ccc2c(c1)OCCO2)N1CCN(C(=O)c2ccco2)CC1 (stereo not given)	.	?	.	.	.	.
CC(=O)OC1CC2C(C)(C)C(O)CC(O)[C@@]2(C)C2CC[C@@]3(C)C(=CC(=O)OC3c3ccoc3)[C@]12C (stereo not given in full)	/	/	20µM	/	?	.
CSc1nsc(/C=C/Nc2ccc(C(=O)O)cc2)c1C#N	/	/	/	.[9.22 µM]	10µM	.
O=C(c1ccc(Cc2nc3ccccc3[nH]2)cc1)N1CCCCC1	/	/	15.8µM	/	.	.
Cc1cc([N+](=O)[O-])ccc1NC(=S)NC(=O)Cc1ccccc1	.	.	18µM	.	?	.
O=C(CSc1nc(-c2ccco2)cc(C(F)(F)F)n1)Nc1ccc2c(c1)OCO2	.	.	.	.	.	.
O=C(NC(=S)Nc1ccc2c(c1)OCCO2)c1ccccc1	.	.	.	.	22.4µM	.
CC1(O)CC(=O)N(c2ccccc2)O1 (stereo not given)	.	.	.	.	22µM	.
Cc1ccc(C(C)C)c(OCC(=O)Nc2c(C(=O)c3ccc(F)cc3)oc3ccccc23)c1	.	/	/	/	/	/
Nn1c(Cc2cccc3ccccc23)nnc1SCc1c(F)cccc1Cl	/	.	22.4µM	.	.	.
Cc1c2ccccc2c(CSC(=N)N)c2ccccc12	/	/	?	/	14.1µM!	.[7.66 µM]
SMILES	IMPase inh	PNC inhibitor	HPGD inh	LMNA splice mod	ALDH1A1 inh	KinaseGlo FLuc
COc1cc2c(cc1OC)CN(C(=O)CCCN1C(=O)c3ccccc3C1=O)CC2	.	?	.	.	?	.
O=C(CSc1ccc(-c2ccco2)nn1)N1CCCCCC1	/	/	/	?	?	.
COc1ccc([N+](=O)[O-])cc1NC(=S)NC(NC(=O)C(c1ccccc1)c1ccccc1)C(Cl)(Cl)Cl (stereo not given)	.	.	.	?	20µM	.
NC(=O)Cn1c2[n+](c3ccccc31)CC(O)CS2 (stereo not given)	.	.	.	.	11.2µM	.
Cc1ccc2c(CC(=O)OC(C)C(=O)NCc3ccc4c(c3)OCO4)coc2c1 (stereo not given)	.	?	14.1µM	.	.	.
O=[N+]([O-])c1cccc2c[nH]nc12	.	/	31.6µM	/	.	.
Cc1cn(C)c(CC(=O)Nc2ccc(F)cc2Cl)c1C(=O)O	/	/	/	.	/	/
COC(=O)c1c[nH]n2c(=O)c(Cl)c(C)nc12	/	-113	.	.	.	.
COc1ccc(CCNC(=O)c2cc(Sc3cccc(Cl)c3)nc3ccccc23)cc1OC	/	/	/	.	/	/
O=C(Nc1ccccc1)c1cc(Cl)nc2ccccc12	/	-100.0	.	.	.	.
O=C(/C=C/c1cccs1)c1ccc(N2CCOCC2)cc1	/	/	/	/	.	?
CC(=O)N1CCN(C(=O)CSc2nc3c(cnn3-c3ccccc3)c(=O)[nH]2)CC1	.	?	?	.	25µM	.
CCSc1nnc2c(n1)OC(c1ccc(OC)cc1OC)N(C(C)=O)c1ccccc1-2 (stereo not given)	.	/	/	/	/	/
COc1cc(OC)c(NC(=O)CN(C)S(=O)(=O)c2ccc3c(c2)CCCC(=O)N3)cc1Cl	/	/	/	.	/	/
O=C(CN(Cc1ccco1)C(=O)c1ccc(Cl)cc1)Nc1ccc(Cl)c(Cl)c1	/	.	.	?	?	.
CCc1ccc(CNc2ccc(N3CCN(C(C)=O)CC3)cc2)cc1	.	?	.	.	22µM	.
COc1ccc(NC(=O)COC(=O)CCCOc2ccc(Cl)cc2Cl)cc1Cl	/	.	28µM	.	.	.
CC(=O)N1CCN(c2ccc(S(=O)(=O)NCCN(C(C)C)C(C)C)cc2[N+](=O)[O-])CC1	/	-105	.	.	.	.
CC(C)(C=O)C1=CC(=O)c2ccccc2C1=O	?	.	7.1µM	?	1.6µM	.
CCC(C)(C)C1CCc2c(sc(N)c2C(N)=O)C1 (stereo not given)	/	.	.	?	?	.
COc1ccc2cc(CN(CCc3ccccc3)Cc3nnnn3CC3CCCO3)c(=O)[nH]c2c1 (stereo not given)	.	.	.	.	0.28µM	.
Nc1c(-c2ccccc2)cnn1-c1ccc(C(=O)O)cc1	.	.	.	.	.	.
O=c1c2c(-c3cccs3)csc2ncn1-c1ccccc1	.	?	.	.	?	.
COc1cccc(C(=O)CSc2nnnn2C2CCCCC2)c1	.	?	.	.	2.8µM	.
O=C(O)CN(c1ccccc1)C1SC(=O)NC1=O (stereo not given)	.	.	.	.	?	.
Cc1ccc(S(=O)(=O)N2CCC(=O)N(CCOCc3cccc(C(F)(F)F)c3)CC2)cc1	/	-81	.	?	.	.
c1ccc(N2CCN(Cc3ccnc4ccccc34)CC2)cc1	.	.	.	?	15.8µM	.
COc1ccc(-c2nnc(SCc3ccccc3F)o2)cc1	.	.	.	.	.	.
